Experimental data: PubChem BioAssay (Tox21)
Inconclusive results are not listed. Entries that show only a call come without a potency. Active and inactive are the calls of the source.

biological target: Glucocorticoid receptor (Homo sapiens) (UniProt P04150); assay: qHTS assay to identify small molecule agonists of the glucocorticoid receptor (GR) signaling pathway (AID 720691; active means well fitted activation curve with a large enough effect in the signal ratio in the repeat runs, not every such curve was filed as active; the % refers to the signal ratio); details: GR-bla HeLa, beta-lactamase reporter ratio, 18 h; series mostly up to 62.4 µM
Sequence (P04150 whole entry, looked up): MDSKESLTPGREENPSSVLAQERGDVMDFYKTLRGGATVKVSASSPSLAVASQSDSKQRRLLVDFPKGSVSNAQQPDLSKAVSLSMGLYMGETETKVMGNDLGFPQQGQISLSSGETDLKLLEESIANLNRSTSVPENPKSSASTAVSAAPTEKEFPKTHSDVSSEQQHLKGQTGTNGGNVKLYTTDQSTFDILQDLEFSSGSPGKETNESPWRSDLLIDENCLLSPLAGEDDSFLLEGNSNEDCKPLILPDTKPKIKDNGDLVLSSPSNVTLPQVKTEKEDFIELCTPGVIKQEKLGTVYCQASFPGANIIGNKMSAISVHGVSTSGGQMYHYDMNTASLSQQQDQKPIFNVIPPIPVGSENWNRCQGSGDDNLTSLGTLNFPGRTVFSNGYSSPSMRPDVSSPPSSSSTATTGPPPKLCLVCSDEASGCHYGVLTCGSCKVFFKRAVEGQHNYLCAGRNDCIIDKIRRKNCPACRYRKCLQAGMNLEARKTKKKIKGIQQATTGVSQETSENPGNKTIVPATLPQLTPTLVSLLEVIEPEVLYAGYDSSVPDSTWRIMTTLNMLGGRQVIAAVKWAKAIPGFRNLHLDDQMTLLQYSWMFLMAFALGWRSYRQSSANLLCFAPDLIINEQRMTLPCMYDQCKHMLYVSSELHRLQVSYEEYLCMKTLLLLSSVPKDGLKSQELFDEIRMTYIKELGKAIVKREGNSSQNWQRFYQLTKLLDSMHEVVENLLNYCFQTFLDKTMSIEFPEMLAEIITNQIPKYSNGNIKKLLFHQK
In short: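 Cells: GR-bla HeLa, endogenous GR with stably integrated GRE-beta-lactamase reporter. Treatment 18 h, 37 C, compounds delivered in DMSO. Detection via LiveBLAzer B/G FRET substrate, 2 h RT, fluorescence intensity.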

| Compound | Potency |
| --- | --- |
| Oc1ccccc1F | inactive |
| CCOc1ccc(NC(N)=O)cc1 | inactive |
| COc1ccc2nc(NC(=O)Nc3ccccc3)sc2c1 | inactive |
| CCC/C=C/CO | inactive |
| CN1C(=O)CC(c2ccccc2)C1=O (configuration not stated) | inactive |
| Cc1ccc(C(C)C)cc1O | inactive |
| CCOc1ccc(OCC)c(Cl)c1 | inactive |
| Cc1ccc([N+](=O)[O-])c(N)c1 | inactive |
| CCCCN1C[C@H](O)[C@@H](O)[C@H](O)[C@H]1CO | inactive |
| CN1CCN(C2=Nc3ccccc3Oc3ccc(Cl)cc32)CC1 | inactive |
| CC1CN(c2ccccc2)NC1=O (configuration not stated) | inactive |
| CC(C)=CCCC(C)CCOC=O (configuration not stated) | inactive |
| CCOC(=O)CS | inactive |
| Cc1cc2c(s1)Nc1ccccc1N=C2N1CCN(C)CC1 | inactive |
| O=C1CCCCC1C1CCCCC1 (configuration not stated) | inactive |
| CCC(=O)c1ccc2c(c1)N(CCCN(C)C)c1ccccc1S2 | inactive |
| CCOc1ccc(NS(=O)(=O)c2ccc(N)cc2)nn1 | inactive |
| Cn1cnc2c(F)c(Nc3ccc(Br)cc3Cl)c(C(=O)NOCCO)cc21 | inactive |
| CCCCCCCCCCCCCCCCOP(=O)([O-])OCC[N+](C)(C)C | inactive |
| CCNCCO | inactive |
| CCCCCCCOC(=O)CCC | inactive |
| O=[N+]([O-])c1nccn1CO[C@@H](CO)[C@H](O)CO | inactive |
| C[C@@H]1CN(c2c(F)c(F)c3c(=O)c(C(=O)O)cn(C4CC4)c3c2F)C[C@H](C)N1 | inactive |

biological target: Glucocorticoid receptor (Homo sapiens) (UniProt P04150); assay: qHTS assay to identify small molecule antagonists of the glucocorticoid receptor (GR) signaling pathway (AID 720692; active means well fitted inhibition curve with a large enough effect in the signal ratio in the repeat runs, not every such curve was filed as active; the % refers to the signal ratio); details: GR-bla HeLa, beta-lactamase FRET ratio, dexamethasone-stimulated, 18 h; series mostly up to 58.5 µM
In short: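 Quantitative HTS in antagonist format: HeLa cells expressing endogenous GR and a stably integrated GRE-bla reporter, stimulated with 5 nM dexamethasone (final) alongside test compounds for 18 h.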

| Compound | Potency |
| --- | --- |
| CC1=C2[C@H](/C=C(\C)C(=O)O)CC[C@@H](C)[C@H]2CC1 | inactive |
| Oc1ccccc1F | inactive |
| CCOc1ccc(NC(N)=O)cc1 | inactive |
| CN1C(=O)CC(c2ccccc2)C1=O (configuration not stated) | inactive |
| Cc1ccc(C(C)C)cc1O | inactive |
| CCCCN1C[C@H](O)[C@@H](O)[C@H](O)[C@H]1CO | inactive |
| CC(C)=CCCC(C)CCOC=O (configuration not stated) | inactive |
| CCOC(=O)CS | inactive |
| Cc1cc2c(s1)Nc1ccccc1N=C2N1CCN(C)CC1 | inactive |
| O=C1CCCCC1C1CCCCC1 (configuration not stated) | inactive |
| CCOc1ccc(NS(=O)(=O)c2ccc(N)cc2)nn1 | inactive |
| CCNCCO | inactive |
| O=[N+]([O-])c1nccn1CO[C@@H](CO)[C@H](O)CO | inactive |
| C[C@@H]1CN(c2c(F)c(F)c3c(=O)c(C(=O)O)cn(C4CC4)c3c2F)C[C@H](C)N1 | inactive |
